Source: PubChem BioAssay (National Center for Advancing Translational Sciences (NCATS))
The list is not random: actives were taken first. Their share in the collection is about 7.3%.
FLuc modulator = firefly luciferase modulation, counter-screen for miR-21 project. P08659. purified FLuc, Km substrates, luminescence inhibition. Potency, µM (series often up to 57.5 µM), hits mostly inhibitors. 360,000 compounds, 6.9% hits. AID 588342; note: nearly all actives have a fitted effect of over 55% in size
Target sequence (P08659 whole entry, looked up): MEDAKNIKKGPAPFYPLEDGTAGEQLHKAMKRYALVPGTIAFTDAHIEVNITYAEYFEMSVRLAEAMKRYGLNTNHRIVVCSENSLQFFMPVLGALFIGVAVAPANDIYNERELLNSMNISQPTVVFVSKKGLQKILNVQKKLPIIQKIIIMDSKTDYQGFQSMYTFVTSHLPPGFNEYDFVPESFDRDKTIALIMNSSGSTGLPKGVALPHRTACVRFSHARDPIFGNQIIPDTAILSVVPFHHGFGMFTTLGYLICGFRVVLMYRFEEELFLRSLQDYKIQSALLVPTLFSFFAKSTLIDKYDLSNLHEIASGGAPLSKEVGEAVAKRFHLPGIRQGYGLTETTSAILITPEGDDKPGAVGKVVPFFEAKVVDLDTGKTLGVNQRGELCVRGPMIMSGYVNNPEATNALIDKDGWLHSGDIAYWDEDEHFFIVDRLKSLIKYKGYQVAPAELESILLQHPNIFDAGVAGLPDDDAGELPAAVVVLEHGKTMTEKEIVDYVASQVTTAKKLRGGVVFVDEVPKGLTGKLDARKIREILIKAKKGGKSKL
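Purified P. pyralis luciferase, 10 nM final, with Km-level 10 uM D-luciferin and 10 uM ATP in 50 mM Tris acetate pH 7.5, 10 mM Mg acetate, 0.01% Tween-20, 0.05% BSA; 6-point qHTS titration about 60 µM downward; luminescence read.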
Rab9 promoter act = activates the Rab9 promoter. Huh7 Rab9 promoter-luciferase reporter, luminescence, 24 h. Potency, µM (doses to about 9.22 µM), actives largely listed as activators. 320,000 compounds, 2.8% hits; note: nearly all actives have a fitted effect of over 60% in size
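Luciferase signal after 10 min detection reagent at ambient indicates Rab9 promoter upregulation; stably transfected Huh7 cells were treated 24 h with compound in DMSO at 37 °C, 5% CO2.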
ELG1 genotox = genotoxicity induction in ELG1-luciferase HEK293T cells; HEK293T ELG1-luciferase reporter, luminescence, 16 h; Potency, µM (series often up to 46 µM), actives largely listed as activators; 330,000 compounds, 1.3% hits; AID 504466; note: nearly all actives have a fitted effect of over 60% in size
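ELG1-luciferase HEK293T cells, 2,000/well; compound pinned in; 16 hr, 37 °C, 5% CO2; ONE-Glo, 30 min RT; luminescence on CCD imager.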
NPC1 prom act = NPC1 promoter activation. 320,000 compounds, 2.4% hits. Huh7 NPC1 promoter luciferase reporter, 24 h. Potency, µM (highest dose often 9.22 µM), usual class: activators. AID 485313; note: nearly all actives have a fitted effect of over 60% in size
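NPC1 promoter–luciferase Huh7 cells; 24 h compound; luminescence.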
Luc counter = blocks Kinase-Glo luciferase, a counter-screen artifact. Q27757. Kinase-Glo luciferase, ATP luminescence, 8 min. Potency, µM (highest dose often 38.3 µM), most hits filed as inhibitors. 200,000 compounds, 0.28% hits. AID 1379; note: nearly all actives have a fitted effect of over 60% in size
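Compound is pinned into ATP-containing buffer (10 uM ATP, imidazole pH 7.2, 7 mM MgCl2). Kinase-Glo luciferase reagent is then added. Light output is recorded following an 8-min room-temperature incubation.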
SMN2 splice enh = enhancers of SMN2 splice variant expression | HEK293 SMN2-luciferase splicing reporter, luminescence, 30-36 h | Potency, µM (series often up to 46.1 µM), actives largely listed as activators | 210,000 compounds, 2.8% hits; note: nearly all actives have a fitted effect of over 55% in size
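qHTS luciferase splicing reporter: luminescence rises when SMN2 exon 7 is included in transfected HEK293 cells. Compound exposure lasted 30-36 h at 37C, with 4.5 mM final sodium butyrate as control, followed by a ONE-Glo read.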
Large screens that a line does not name were inactive. Calls come from the whole dose curve; as a rule, active = well fitted curve in the direction sought with a large enough effect; inconclusive = small, poorly fitted or top-dose-only effect, or another doubt; inactive = no such curve, though single readings can be large; an effect the other way counts as inactive or inconclusive.

NC(=O)COc1ccc(NC(=O)OCc2ccccc2)cc1	FLuc modulator 12µM, ELG1 genotox inconclusive
O=C(CSc1nnc(-c2ccccc2Cl)o1)N1CCCC1	FLuc modulator 15µM, Rab9 promoter act inconclusive, ELG1 genotox inconclusive, NPC1 prom act inconclusive (no result: Luc counter, SMN2 splice enh)
COc1cc(/C=C2/C(=N)N3C(=NC2=O)SN=C3S(=O)(=O)C(C)C)ccc1OC(=O)c1ccco1	FLuc modulator 13µM (no result: Luc counter, SMN2 splice enh)
COc1ccc(OC)c(NC(=O)CCc2c(C)nc3c(c(C)nn3C(C)(C)C)c2C)c1	none (no result: Rab9 promoter act, ELG1 genotox, NPC1 prom act, Luc counter)
COc1ccc(Cl)cc1C(=O)Nc1ccncc1	none (no result: Luc counter, SMN2 splice enh)
Cc1ccc(NC(=O)c2ccc(CSc3nnc(-c4ccncc4)n3C)cc2)cc1	FLuc modulator 1.9µM
CN(C(=O)C1CCOC1)c1nnc(-c2ccccn2)s1 (stereo unspecified)	FLuc modulator 15.1µM, Rab9 promoter act inconclusive, ELG1 genotox 20.6µM
CCOC(=O)c1ccc2nc(C)c(CC)c(Cl)c2c1	FLuc modulator inconclusive (no result: SMN2 splice enh)
CCOC(=O)C1CCC(CN(Cc2c(Cl)cccc2Cl)S(=O)(=O)c2ccc(F)c(C)c2)CC1 (stereo unspecified)	none (no result: Rab9 promoter act, ELG1 genotox, NPC1 prom act, Luc counter, SMN2 splice enh)
COc1ccc(N=Nc2ccc(O)c3ncccc23)cc1	ELG1 genotox 4.6µM (no result: Luc counter, SMN2 splice enh)
COc1ccc(C(=O)Nc2nc3ccccc3[nH]2)cc1	FLuc modulator 0.19µM, Rab9 promoter act inconclusive, ELG1 genotox inconclusive, NPC1 prom act 0.112µM (no result: Luc counter, SMN2 splice enh)
Cc1ccc(S(=O)(=O)Nc2ccc(O)c(C(=O)O)c2)c(C)c1	none (no result: FLuc modulator, Rab9 promoter act, ELG1 genotox, NPC1 prom act, SMN2 splice enh)
CCCn1c2ccccc2c2cnn(CC(=O)NCCCN(Cc3ccccc3)C(C)C)c(=O)c21	none (no result: Rab9 promoter act, ELG1 genotox, NPC1 prom act, Luc counter, SMN2 splice enh)
Cc1ccc(-c2nc3cccnc3s2)cc1NS(=O)(=O)c1cccs1	FLuc modulator 27µM (no result: Luc counter, SMN2 splice enh)
COc1ccc(OC)c(/C=C2\Oc3cc(OCC(=O)N4CCC[C@H]4C(=O)O)ccc3C2=O)c1	FLuc modulator inconclusive (no result: Luc counter, SMN2 splice enh)
Nc1n[nH]c(-c2ccc(F)cc2)n1	none
O=C(O)/C=C/c1ccc(/C=C/C(=O)O)cc1	none (no result: FLuc modulator, Rab9 promoter act, ELG1 genotox, NPC1 prom act, Luc counter)
CC(=O)O[C@H]1CC[C@]2(C)C(=CC[C@H]3[C@H]4C[C@H]5O[C@]6(CC[C@H](C)CN6)[C@H](C)[C@@H]5[C@]4(C)CC[C@@H]32)C1	none (no result: FLuc modulator, Rab9 promoter act, ELG1 genotox, NPC1 prom act)
Cc1ccc(NC(=O)C2C3/C=C\CCCCC32)cc1 (stereo unspecified)	FLuc modulator inconclusive, Rab9 promoter act 3.5µM, NPC1 prom act inconclusive, SMN2 splice enh inconclusive
O=C(COc1ccccc1Cl)NC(=S)Nc1cccc(NC(=O)c2ccccc2Cl)c1	FLuc modulator inconclusive, SMN2 splice enh inconclusive
CCc1nn2c(=O)cc(COC(=O)c3ccccc3NC(=O)c3cccs3)nc2s1	none (no result: Rab9 promoter act, ELG1 genotox, NPC1 prom act, Luc counter, SMN2 splice enh)
COc1ccc(-c2cc(=O)c3ccccc3o2)cc1	FLuc modulator 6.01µM, Rab9 promoter act 2µM, ELG1 genotox 20.6µM, NPC1 prom act 2.51µM, SMN2 splice enh 10µM
Cc1ccc(/C=C/C(=O)c2ccc(N3CCOCC3)cc2)s1	FLuc modulator 0.34µM, Rab9 promoter act inconclusive, NPC1 prom act inconclusive, Luc counter inconclusive, SMN2 splice enh 22µM
COc1cc2nc(NC(=O)c3ccco3)sc(=O)c2cc1OC	none (no result: Luc counter, SMN2 splice enh)
Cc1cc(OC(C)C(=O)N(Cc2ccc(N(C)C)cc2)Cc2ccco2)ccc1Cl (stereo unspecified)	FLuc modulator inconclusive (no result: Rab9 promoter act, ELG1 genotox, NPC1 prom act, Luc counter)
Cc1cc(C)nc(N/N=C/C=C/c2ccccc2)n1	FLuc modulator inconclusive
O=C(O)c1cc(-c2ccc(-c3ccc(F)cc3)o2)nc2ccccc12	FLuc modulator 0.13µM, Rab9 promoter act 0.89µM, ELG1 genotox inconclusive, NPC1 prom act 2.5µM (no result: Luc counter, SMN2 splice enh)
CCCc1ccc(-c2cc(C(=O)NC3=NCCS3)c3ccccc3n2)cc1	FLuc modulator 0.34µM, Rab9 promoter act 4.5µM, ELG1 genotox inconclusive, NPC1 prom act 1.1µM (no result: Luc counter, SMN2 splice enh)
Cc1ccc([N+](=O)[O-])cc1S(=O)(=O)Nc1cccc(-c2ccc(N3CCCC3)nn2)c1	FLuc modulator 19µM (no result: Luc counter, SMN2 splice enh)
COc1ccc(/C=C/C(=O)Nc2nc(C)c(C(=O)N(C)C)s2)cc1OC	none
COc1ccc2nc3sc(C(=O)NCCCN4CCc5ccccc5C4)cc3cc2c1	FLuc modulator 19µM
CCc1nc(Nc2ccccc2O)c2oc3ccccc3c2n1	NPC1 prom act inconclusive (no result: Luc counter, SMN2 splice enh)
O=C(NCc1ccc(Cl)cc1)C(=O)NCC(c1ccco1)S(=O)(=O)c1cccs1 (stereo unspecified)	none (no result: Rab9 promoter act, ELG1 genotox, NPC1 prom act, Luc counter, SMN2 splice enh)
Fc1cc(F)cc(NC(=S)N2CCC(c3ccccc3)C2)c1 (stereo unspecified)	FLuc modulator inconclusive, Rab9 promoter act 3.5µM, ELG1 genotox inconclusive, NPC1 prom act inconclusive, SMN2 splice enh 13µM
O=C(Cn1c(SCCOc2ccccc2Cl)nc2ccccc21)N1CCCCC1	none (no result: Rab9 promoter act, ELG1 genotox, NPC1 prom act, Luc counter, SMN2 splice enh)
